# Laboratory results from PubChem BioAssay AID651821 (The Scripps Research Institute Molecular Screening Center, 2012).
# Hit rate of the full screen: of about 370,000 compounds, about 4,700 (1.3%) were called active. Shown is part of a subset that was picked to be rich in actives. A number with no mark means an inactive call.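 The calls were made as follows: active = inhibition above the plate cutoff, the mean of all test compounds on that plate plus 3 SD (cut at about 35% in these data); inactive = the rest.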
# Assay: small molecules binding CAG repeat RNA – biochemical, fluorescence, primary screen (AID 651821);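 also: 0% = DMSO alone and 100% = 100 µM mitoxantrone as full dye displacement; higher means more dye released from RNA so lower well fluorescence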
# Settings: r(CAG) RNA repeat, TO-PRO-1 dye displacement fluorescence; at 3 µM; stronger effect = higher value
row,Structure (SMILES),inhibition
1,Cc1ccc(C(=O)Nc2c(C#N)c(C)c(C)n2Cc2ccccc2)cc1,0.41%
2,COC(=O)c1cccc(NC(=O)CSc2nc(C)cc(=O)[nH]2)c1,6.31%
3,CCCc1cc(=O)[nH]c(SCC(=O)Nc2sc3c(c2C#N)CCCC3)n1,40.9% (active)
4,Cc1ccccc1S(=O)(=O)N1[C@@H](c2cccc(Cl)c2)C(C(=O)OC(C)(C)C)=CC[C@H]1c1ccc(Cl)cc1,3.52%
5,CCOC(=O)c1c(NC(=O)C2CC=CCC2C(=O)O)sc(C)c1CC (stereo unspecified),34.6% (active)
6,COc1cccc(N(C)C(=O)[C@@H](C)[C@@H](O)c2ccc3ccccc3c2)c1,-1.62%
7,O=C(N[C@H](Cc1ccccc1)C(=O)N1CCCN(Cc2cccs2)CC1)[C@H]1O[C@@H](n2ccc(=O)[nH]c2=O)[C@H](O)[C@@H]1O,1.68%
8,CCOC(=O)[C@]12CCCC3=C1N(CCC3)C(=O)[C@@H](CC(=O)N1CCSCC1)C2,-0.18%
9,O=C1CC[C@@H](COc2ccc3[nH]cc(-c4ccccc4)c3c2-c2ccccc2)N1,6.86%
10,COc1ccc(C(=O)CSc2nnc(-c3cnccn3)n2-c2ccc(C)cc2)cc1,4.26%
11,CC(C)c1ccc(N2CC(C(=O)Nc3nccs3)CC2=O)cc1 (stereo unspecified),0.86%
12,COC(=O)[C@]12C[C@H](CC(=O)NCc3cccc4ccccc34)C(=O)N(CCc3ccc(OC)c(OC)c3)C1=C[C@H](C1CCCC1)O[C@@H]2C,6.55%
13,O=C(NNc1c2ccccc2nc2ccccc12)c1cc2ccccc2cc1O,49.2% (active)
14,Cc1c(C(=O)CN2CCOCC2)[nH]c2ccccc12,1.32%
15,O=C(c1ccncc1)N1CC[C@H]2[C@H](CCCN2Cc2ccc(F)cc2)C1,-0.17%
16,CC[C@@H](CCC(=O)N(c1ccccc1)c1ccccc1)C1CC1,1.63%
17,CCCCC(=O)Nc1nnc(S(=O)(=O)N(C)Cc2ccco2)s1,5.48%
18,O=C(O)c1ccc(NN=CC2=C(N3CCOCC3)/C(=C/c3ccccc3)CC2)cc1,48.1% (active)
19,CN1CCCc2nc(-c3ccccc3)ccc21,1.01%
20,O=C(NCC1CCCO1)/C(=C/c1ccc(Cl)cc1)NC(=O)c1ccccc1 (stereo unspecified),-2.17%
21,CC(Sc1ncnc2c1cnn2-c1ccccc1)C(=O)Nc1ccc(N2CCOCC2)cc1 (stereo unspecified),5.83%

row,Structure (SMILES),inhibition
1,COc1ccc(CN2C/C(=C/c3ccccc3)N3C(=O)C[C@@H](c4ccccc4)N=C23)c(OC)c1,2.75%
2,Cc1ccc(SC(CC(=O)c2ccc(C(C)(C)C)cc2)C(=O)O)cc1 (stereo unspecified),42.9% (active)
3,CCC(C(=O)Nc1c(C)cccc1C)n1c(-c2cc(C)cs2)nc2ccccc21 (stereo unspecified),2.46%
4,Cc1noc(NS(=O)(=O)c2ccc(NC(=O)c3oc4ccc(F)cc4c3C)cc2)c1C,75.7% (active)
5,CCn1cc(CN2CCCC(CNS(=O)(=O)Cc3ccccc3)C2)cn1 (stereo unspecified),0.88%
6,Cc1ccc(S(=O)(=O)/N=C2\C=C(NS(=O)(=O)c3ccc(C)cc3)C(=O)c3ccccc32)cc1,59.4% (active)
7,Clc1ccc(-n2c(SC/C=C/c3ccccc3)nnc2-c2ccco2)cc1,2.56%
8,CC(C)[C@H]1COCCS(=O)(=O)N1Cc1ccccc1-c1cccc2c1sc1ccccc12,9.63%
9,CCOCCCNC(=O)C(NC(=O)Cc1c[nH]c2ccccc12)c1ccc(OC)cc1 (stereo unspecified),-4.93%
10,Cc1ccc(NC(=O)Nc2nnc(-c3ccncc3)s2)cc1,56.5% (active)
11,NS(=O)(=O)c1ccc(NC2=CC(c3ccc(F)cc3)N(c3ccc(S(N)(=O)=O)cc3)C2=O)cc1 (stereo unspecified),45.7% (active)
12,C=C(Cl)COC(=O)C1C2C=CC(C2)C1C(=O)O (stereo unspecified),-2.82%
13,COC(=O)[C@]1(C#N)CC(=O)N(CC2CCCCC2)[C@@H]1c1ccccc1,0.85%
14,Cc1ccc(NC(=O)Cc2cccc(F)c2)c(S(=O)(=O)N2CCOCC2)c1,-0.87%
15,COc1ccccc1CCn1cnc(-c2ccccc2)c1C(C)C,-1.16%
16,CC1CN(S(=O)(=O)c2ccc(C(=O)Nc3sccc3C(N)=O)cc2)CC(C)O1 (stereo unspecified),11.2%
17,CCC(Oc1ccccc1C)C(=O)Nc1ccc(S(=O)(=O)Nc2cc(C)on2)cc1 (stereo unspecified),20.8%
18,CCCNC(=O)C1(C)CCN1C(=O)Cc1ccc(-c2ccccc2)cc1 (stereo unspecified),0.2%
19,N#Cc1c(-c2ccc(F)cc2)cc(C2CC2)nc1SCC(=O)c1cccs1,1.58%
20,CC1CCN(C(=O)c2ncn3c2C(=O)N[C@@H](C)C3)CC1,1.9%
